Test results from PubChem BioAssay AID1159580 (chemical genetic matrix, 2015).
Screen size: about 5,500 compounds; about 2,000 (36%) were called active. Roughly 18% stayed inconclusive and do not appear here. Cut-off read from the data, not from the text of the source: active = normalized growth mostly below about 0.91 (no sharp cut-off); inconclusive = no clear call, values can overlap the other calls; inactive = mostly above about 0.92. The list shows a part of the results.

Assay: chemical genetic growth profiling, strain panel (AID 1159580);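 note: tested at 20 µM; growth read once vehicle control cultures reached saturation at 30 °C; 1 = growth at the plate median or of vehicle wells; lower values mean less growth of the strain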
Conditions: S. cerevisiae deletion strains, growth OD

Measured: normalized growth

N#Cc1cc(I)c(C#N)c(I)c1
active: locus YAL013W, strain DEP1, stronger effect = lower value 0.765 | locus YBR229C, strain ROT2, stronger effect = lower value 0.771 | locus YDL101C, strain DUN1, stronger effect = lower value 0.72 | locus YDR150W, strain NUM1, stronger effect = lower value 0.782 | locus YGR078C, strain PAC10, stronger effect = lower value 0.693 | locus YHR087W, strain rtc3, stronger effect = lower value 0.737 | locus YJR043C, strain POL32, stronger effect = lower value 0.777 | locus YJR075W, strain HOC1, stronger effect = lower value 0.693 | locus YLR058C, strain SHM2 (second series), stronger effect = lower value 0.733 | locus YMR219W, strain ESC1, stronger effect = lower value 0.786 | locus YMR263W, strain SAP30, stronger effect = lower value 0.775 | locus YNL153C, strain GIM3, stronger effect = lower value 0.746 | locus YNL322C, strain KRE1, stronger effect = lower value 0.75 | locus YPL055C, strain LGE1, stronger effect = lower value 0.643
inactive: locus YDL134C, strain PPH21, stronger effect = lower value 0.978 | locus YEL061C, strain CIN8, stronger effect = lower value 0.981 | locus YHR030C, strain SLT2, stronger effect = lower value 0.988 | locus YKL190W, strain CNB1, stronger effect = lower value 0.973 | locus YLR039C, strain RIC1, stronger effect = lower value 0.905 | locus YLR085C, strain ARP6, stronger effect = lower value 0.949 | locus YLR262C, strain YPT6, stronger effect = lower value 0.94 | locus YML094W, strain GIM5, stronger effect = lower value 0.98 | locus YMR307W, strain GAS1, stronger effect = lower value 0.961 | locus YNL298W, strain CLA4 (second series), stronger effect = lower value 0.937 | locus YNR030W, strain Alg12, stronger effect = lower value 0.949 | locus YPL241C, strain CIN2, stronger effect = lower value 0.979 | locus YPR135W, strain CTF4, stronger effect = lower value 1.01

CC(=CC1CCC(C)C2CCC(C)=C12)C(=O)O (configuration not stated)
inactive: locus YAL021C, strain ccr4, stronger effect = lower value 0.948 | locus YAL030W, strain snc1, stronger effect = lower value 0.93 | locus YBL061C, strain skt5, stronger effect = lower value 0.931 | locus YBR009C, strain hhf1, stronger effect = lower value 0.958 | locus YBR023C, strain chs3, stronger effect = lower value 0.929 | locus YBR231C, strain swc5, stronger effect = lower value 0.923 | locus YBR279W, strain paf1, stronger effect = lower value 0.95 | locus YCL011C, strain gbp2, stronger effect = lower value 0.986 | locus YCL016C, strain dcc1, stronger effect = lower value 0.927 | locus YCL069W, strain vba3, stronger effect = lower value 0.956 | locus YCR088W, strain abp1, stronger effect = lower value 0.938 | locus YDL005C, strain med2, stronger effect = lower value 0.953 | locus YDL040C, strain nat1, stronger effect = lower value 0.935 | locus YDR001C, strain nth1, stronger effect = lower value 0.943 | locus YDR069C, strain doa4, stronger effect = lower value 0.931 | locus YDR159W, strain sac3, stronger effect = lower value 0.888 | locus YDR195W, strain ref2 1.12 | locus YDR297W, strain sur2, stronger effect = lower value 0.943 | locus YDR334W, strain swr1, stronger effect = lower value 0.927 | locus YDR335W, strain msn5, stronger effect = lower value 0.944 | locus YEL003W, strain gim4, stronger effect = lower value 0.958 | locus YEL037C, strain rad23, stronger effect = lower value 0.942 | locus YEL061C, strain CIN8 (second series), stronger effect = lower value 0.947 | locus YER015W, strain faa2, stronger effect = lower value 0.971 | locus YER016W, strain bim1, stronger effect = lower value 0.936 | locus YER111C, strain swi4, stronger effect = lower value 0.923 | locus YER155C, strain BEM2 (second series), stronger effect = lower value 0.873 | locus YFR010W, strain ubp6, stronger effect = lower value 0.965 | locus YGL227W, strain vid30, stronger effect = lower value 0.952 | locus YGL240W, strain doc1, stronger effect = lower value 0.941 | locus YGL253W, strain hxk2, stronger effect = lower value 0.937 | locus YHR013C, strain ard1, stronger effect = lower value 0.954 | locus YHR027C, strain rpn1, stronger effect = lower value 0.956 | locus YHR142W, strain chs7, stronger effect = lower value 0.901 | locus YJL092W, strain hpr5, stronger effect = lower value 0.93 | locus YJL095W, strain BCK1 (second series), stronger effect = lower value 0.927 | locus YJL115W, strain asf1, stronger effect = lower value 0.965 | locus YJL154C, strain vps35, stronger effect = lower value 0.934 | locus YJL164C, strain tpk1, stronger effect = lower value 0.923 | locus YJL166W, strain qcr8, stronger effect = lower value 0.917 | locus YKL160W, strain elf1, stronger effect = lower value 0.939 | locus YKR026C, strain gcn3, stronger effect = lower value 0.939 | locus YLL001W, strain dnm1, stronger effect = lower value 0.966 | locus YLL026W, stronger effect = lower value 0.946 | locus YLL041C, strain sdh2, stronger effect = lower value 0.955 | locus YLR027C, strain aat2, stronger effect = lower value 0.953 | locus YLR221C, strain rsa3, stronger effect = lower value 0.943 | locus YLR258W, strain gsy2, stronger effect = lower value 0.941 | locus YLR357W, strain rsc2, stronger effect = lower value 1.01 | locus YLR384C, strain iki3, stronger effect = lower value 0.926 | locus YML120C, strain ndi1, stronger effect = lower value 0.968 | locus YMR058W, strain fet3, stronger effect = lower value 0.937 | locus YMR125W, strain sto1, stronger effect = lower value 0.937 | locus YMR129W, stronger effect = lower value 0.928 | locus YNL209W, strain ssb2, stronger effect = lower value 0.978 | locus YNL248C, strain rpa49, stronger effect = lower value 0.972 | locus YNL322C, strain KRE1 (second series), stronger effect = lower value 0.94 | locus YNR049C, strain mso1, stronger effect = lower value 0.941 | locus YOR001W, strain rrp6, stronger effect = lower value 0.942 | locus YOR070C, strain gyp1, stronger effect = lower value 0.943 | locus YOR080W, strain dia2, stronger effect = lower value 0.961 | locus YOR083W, strain WHI5, stronger effect = lower value 0.933 | locus YOR106W, strain vam3, stronger effect = lower value 0.914 | locus YOR265W, strain rbl2, stronger effect = lower value 0.956 | locus YOR290C, strain snf2, stronger effect = lower value 0.918 | locus YPL078C, strain atp4, stronger effect = lower value 0.946 | locus YPL106C, strain sse1, stronger effect = lower value 1.04
active: locus YAL026C, strain drs2, stronger effect = lower value 0.904 | locus YBR171W, strain sec66, stronger effect = lower value 0.876 | locus YDR137W, strain rgp1, stronger effect = lower value 0.573 | locus YDR392W, strain spt3, stronger effect = lower value 0.373 | locus YGL167C, strain pmr1, stronger effect = lower value 0.892 | locus YGL173C, strain kem1, stronger effect = lower value 0.891 | locus YJL129C, strain trk1, stronger effect = lower value 0.799 | locus YKR091W, strain srl3, stronger effect = lower value 0.93 | locus YLR262C, strain YPT6 (second series), stronger effect = lower value 0.591 | locus YLR320W, strain mms22, stronger effect = lower value 0.779 | locus YLR342W, strain FKS1, stronger effect = lower value 0.887 | locus YLR370C, strain arc18, stronger effect = lower value 0.906 | locus YMR205C, strain PFK2, stronger effect = lower value 0.859 | locus YMR231W, strain pep5, stronger effect = lower value 0.898 | locus YNL071W, strain lat1, stronger effect = lower value 0.875 | locus YOR270C, strain vph1, stronger effect = lower value 0.727 | locus YPL051W, strain arl3, stronger effect = lower value 0.907 | locus YPL240C, strain hsp82, stronger effect = lower value 0.925
